Substitutions are numbered along the chain they refer to; changes in the protein carry UniProt numbers. In all, about 16,000 sequences were measured (“ka relative to ugcaugu”: median about 0.096, highest 2% from about 0.35 on). Many of the other results were omitted from the sample, so the highest values are more common in it than they were.

First the molecules themselves.
T1: RBFOX1 RRM RbFoxmut (Fox-RRM*) (Homo sapiens, UniProt Q9NWB1 109-208, R118D;E147R;N151S;E152T)
T1 sequence: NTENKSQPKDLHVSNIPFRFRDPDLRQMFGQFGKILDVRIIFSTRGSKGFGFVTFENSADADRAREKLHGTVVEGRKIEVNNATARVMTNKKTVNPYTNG

B1: AUUCAGA (DNA:RNA)
RNA: GGGAGACCGGAAUUCAGAUUGUCCAUUCAGAUUAAAUCCCGUCGUAGCCACCA
DNA 1: CAATCTGAATTCCGGTCTCCC
DNA 2: TGGTGGCTACGACGGGATT
B2: AGUCACU (DNA:RNA)
RNA: B1 RNA with U26G, G30C, A31U
DNA 1: CAATCTGAATTCCGGTCTCCC
DNA 2: TGGTGGCTACGACGGGATT
B3: UACUUUU (DNA:RNA)
RNA: GGGAGACCGGAAUUCAGAUUGUCCUACUUUUUUAAAUCCCGUCGUAGCCACCA
DNA 1: CAATCTGAATTCCGGTCTCCC
DNA 2: TGGTGGCTACGACGGGATT
B4: UCCUCCU (DNA:RNA)
RNA: B3 RNA with A26C, U29C, U30C
DNA 1: CAATCTGAATTCCGGTCTCCC
DNA 2: TGGTGGCTACGACGGGATT
B5: UCUGGCC (DNA:RNA)
RNA: B1 RNA with A25U, U26C, C28G, A29G, G30C, A31C
DNA 1: CAATCTGAATTCCGGTCTCCC
DNA 2: TGGTGGCTACGACGGGATT
B6: UGGAGAA (DNA:RNA)
RNA: B1 RNA with A25U, U26G, U27G, C28A, A29G, G30A
DNA 1: CAATCTGAATTCCGGTCTCCC
DNA 2: TGGTGGCTACGACGGGATT
B7: UGGAAUG (DNA:RNA)
RNA: B3 RNA with A26G, C27G, U28A, U29A, U31G
DNA 1: CAATCTGAATTCCGGTCTCCC
DNA 2: TGGTGGCTACGACGGGATT
B8: UGGACUC (DNA:RNA)
RNA: B3 RNA with A26G, C27G, U28A, U29C, U31C
DNA 1: CAATCTGAATTCCGGTCTCCC
DNA 2: TGGTGGCTACGACGGGATT
B9: UGGAUUG (DNA:RNA)
RNA: B3 RNA with A26G, C27G, U28A, U31G
DNA 1: CAATCTGAATTCCGGTCTCCC
DNA 2: TGGTGGCTACGACGGGATT
B10: UGGAGAU (DNA:RNA)
RNA: B3 RNA with A26G, C27G, U28A, U29G, U30A
DNA 1: CAATCTGAATTCCGGTCTCCC
DNA 2: TGGTGGCTACGACGGGATT
B11: UGGAGUC (DNA:RNA)
RNA: B3 RNA with A26G, C27G, U28A, U29G, U31C
DNA 1: CAATCTGAATTCCGGTCTCCC
DNA 2: TGGTGGCTACGACGGGATT
B12: UCCUGGA (DNA:RNA)
RNA: B3 RNA with A26C, U29G, U30G, U31A
DNA 1: CAATCTGAATTCCGGTCTCCC
DNA 2: TGGTGGCTACGACGGGATT
B13: UGGAUUC (DNA:RNA)
RNA: B3 RNA with A26G, C27G, U28A, U31C
DNA 1: CAATCTGAATTCCGGTCTCCC
DNA 2: TGGTGGCTACGACGGGATT
B14: CUGGAUC (DNA:RNA)
RNA: B1 RNA with A25C, U27G, C28G, G30U, A31C
DNA 1: CAATCTGAATTCCGGTCTCCC
DNA 2: TGGTGGCTACGACGGGATT
B15: UGGGAUC (DNA:RNA)
RNA: B3 RNA with A26G, C27G, U28G, U29A, U31C
DNA 1: CAATCTGAATTCCGGTCTCCC
DNA 2: TGGTGGCTACGACGGGATT
B16: UGGAUCU (DNA:RNA)
RNA: B3 RNA with A26G, C27G, U28A, U30C
DNA 1: CAATCTGAATTCCGGTCTCCC
DNA 2: TGGTGGCTACGACGGGATT
B17: UGGAAUC (DNA:RNA)
RNA: B3 RNA with A26G, C27G, U28A, U29A, U31C
DNA 1: CAATCTGAATTCCGGTCTCCC
DNA 2: TGGTGGCTACGACGGGATT
B18: CCAGUUC (DNA:RNA)
RNA: B3 RNA with U25C, A26C, C27A, U28G, U31C
DNA 1: CAATCTGAATTCCGGTCTCCC
DNA 2: TGGTGGCTACGACGGGATT
B19: UCAGAGG (DNA:RNA)
RNA: B1 RNA with A25U, U26C, U27A, C28G, A31G
DNA 1: CAATCTGAATTCCGGTCTCCC
DNA 2: TGGTGGCTACGACGGGATT
B20: CCAUUUC (DNA:RNA)
RNA: B3 RNA with U25C, A26C, C27A, U31C
DNA 1: CAATCTGAATTCCGGTCTCCC
DNA 2: TGGTGGCTACGACGGGATT
B21: UGAUAGC (DNA:RNA)
RNA: B1 RNA with A25U, U26G, U27A, C28U, A31C
DNA 1: CAATCTGAATTCCGGTCTCCC
DNA 2: TGGTGGCTACGACGGGATT
B22: UAUAGUG (DNA:RNA)
RNA: B3 RNA with C27U, U28A, U29G, U31G
DNA 1: CAATCTGAATTCCGGTCTCCC
DNA 2: TGGTGGCTACGACGGGATT
B23: AGUGAUA (DNA:RNA)
RNA: B1 RNA with U26G, C28G, G30U
DNA 1: CAATCTGAATTCCGGTCTCCC
DNA 2: TGGTGGCTACGACGGGATT
B24: UAGGGUG (DNA:RNA)
RNA: B3 RNA with C27G, U28G, U29G, U31G
DNA 1: CAATCTGAATTCCGGTCTCCC
DNA 2: TGGTGGCTACGACGGGATT
B25: UCCACGA (DNA:RNA)
RNA: B1 RNA with A25U, U26C, U27C, C28A, A29C
DNA 1: CAATCTGAATTCCGGTCTCCC
DNA 2: TGGTGGCTACGACGGGATT
B26: CGAGCCU (DNA:RNA)
RNA: B3 RNA with U25C, A26G, C27A, U28G, U29C, U30C
DNA 1: CAATCTGAATTCCGGTCTCCC
DNA 2: TGGTGGCTACGACGGGATT
B27: CGGAUGA (DNA:RNA)
RNA: B1 RNA with A25C, U26G, U27G, C28A, A29U
DNA 1: CAATCTGAATTCCGGTCTCCC
DNA 2: TGGTGGCTACGACGGGATT
B28: UGAUGGA (DNA:RNA)
RNA: B1 RNA with A25U, U26G, U27A, C28U, A29G
DNA 1: CAATCTGAATTCCGGTCTCCC
DNA 2: TGGTGGCTACGACGGGATT
B29: UGGAUGA (DNA:RNA)
RNA: B1 RNA with A25U, U26G, U27G, C28A, A29U
DNA 1: CAATCTGAATTCCGGTCTCCC
DNA 2: TGGTGGCTACGACGGGATT
B30: GGGUGGA (DNA:RNA)
RNA: B1 RNA with A25G, U26G, U27G, C28U, A29G
DNA 1: CAATCTGAATTCCGGTCTCCC
DNA 2: TGGTGGCTACGACGGGATT
B31: AAAUCUG (DNA:RNA)
RNA: B3 RNA with U25A, C27A, U29C, U31G
DNA 1: CAATCTGAATTCCGGTCTCCC
DNA 2: TGGTGGCTACGACGGGATT
B32: UCACACA (DNA:RNA)
RNA: B1 RNA with A25U, U26C, U27A, G30C
DNA 1: CAATCTGAATTCCGGTCTCCC
DNA 2: TGGTGGCTACGACGGGATT

For this assay, the target named is T1, RBFOX1 RRM RbFoxmut (Fox-RRM*). Kind of assay: EMSA; HiTS-Eq, 1 nM pool, 10 min; buffer printed only for the single-RNA assays: 10 mM Tris pH 7.5, 150 mM NaCl, 3.4 mM EDTA, 0.001% NP-40, 30 C. As to conditions: tags: His6 N-terminal (pET28a); label: 5' 32P. In a few lines:
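Purified RbFox RRM (wild type or mutant) was equilibrated for 10 min in 50 µL with 1 nM of a 5′-radiolabelled pool of RNA with 7 randomized nucleotides, its flanks annealed to DNA oligonucleotides, across increasing protein concentrations. Free RNA was separated by 8% native PAGE, excised, reverse-transcribed, PCR-barcoded and sequenced on an Illumina HiSeq 2500. Relative association constants came from read-count changes of each variant against the control reaction, normalised to the cognate motif.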
A general note: In EMSA bound probe runs differently from free probe, usually more slowly.
Consider B1, for which the binding signal was 0.0812 KA relative to UGCAUGU.

For B2, the binding signal was 0.0668 KA relative to UGCAUGU.

Regarding B3, the binding signal was 0.097 KA relative to UGCAUGU.

In the case of B4, the binding signal was 0.0641 KA relative to UGCAUGU.

As to B5, the binding signal is 0.161 KA relative to UGCAUGU.

Turning to B6, the binding signal was 0.0999 KA relative to UGCAUGU.

Consider B7, for which the binding signal was 1.66 KA relative to UGCAUGU.

In the case of B8, the binding signal is 0.0856 KA relative to UGCAUGU.

Turning to B9, the binding signal was 0.526 KA relative to UGCAUGU.

In the case of B10, the binding signal is 0.094 KA relative to UGCAUGU.

Take B11: the binding signal is 0.18 KA relative to UGCAUGU.

On to B12, for which the binding signal was 0.0709 KA relative to UGCAUGU.

On to B13, for which the binding signal was 0.139 KA relative to UGCAUGU.

Regarding B14, the binding signal is 0.274 KA relative to UGCAUGU.

For the molecule B15, the binding signal is 0.357 KA relative to UGCAUGU.

With B16, the binding signal was 0.259 KA relative to UGCAUGU.

On to B17, for which the binding signal is 0.458 KA relative to UGCAUGU.

As to B18, the binding signal was 0.073 KA relative to UGCAUGU.

Take B19: the binding signal is 0.0974 KA relative to UGCAUGU.

Consider B20, for which the binding signal was 0.0493 KA relative to UGCAUGU.

In the case of B21, the binding signal was 0.0858 KA relative to UGCAUGU.

As for B22, the binding signal was 0.137 KA relative to UGCAUGU.

With B23, the binding signal was 0.133 KA relative to UGCAUGU.

On to B24, for which the binding signal was 0.149 KA relative to UGCAUGU.

On to B25, for which the binding signal was 0.0743 KA relative to UGCAUGU.

B26: the binding signal is 0.103 KA relative to UGCAUGU.

Turning to B27, the binding signal is 0.235 KA relative to UGCAUGU.

As for B28, the binding signal was 0.0611 KA relative to UGCAUGU.

Consider B29, for which the binding signal is 0.401 KA relative to UGCAUGU.

Take B30: the binding signal is 0.0811 KA relative to UGCAUGU.

Regarding B31, the binding signal was 0.0533 KA relative to UGCAUGU.

With B32, the binding signal was 0.0876 KA relative to UGCAUGU.

Source of the values: paper PMC9911399, “Two distinct binding modes provide the RNA-binding protein RbFox with extraordinary sequence specificity”.
